Data: PubChem BioAssay (NCI)
The panel holds about 83,000 compounds, 20% with a hit somewhere; the sample as a whole holds those more often.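 Testing used 96-well plates and a 48-hour single-concentration exposure. Example: -40 means 40% of the starting cells died.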 Unmarked numbers belong to inactive results. The source made the active and inactive calls. How the source made its calls: active means growth percent below 10; inactive means the rest.

Assays:
Assay in all cases: NCI-60 one-dose screen, 48 h (100 = growth as untreated, 0 = no growth, -100 = all killed)
Conditions in all cases: 10 µM
DU-145 prostate = tested on: DU-145 prostate
K-562 leukemia = tested on: K-562 leukemia
MALME-3M melanoma = tested on: MALME-3M melanoma
MDA-MB-231 breast = tested on: MDA-MB-231 breast
SF-268 CNS = tested on: SF-268 CNS
SF-295 CNS = tested on: SF-295 CNS
SF-539 CNS = tested on: SF-539 CNS
UACC-257 melanoma = tested on: UACC-257 melanoma
M14 melanoma = tested on: M14 melanoma

## CN1CCN(Cc2ccc(NC(=O)c3cncc(C#Cc4cnc5ccc(N[C@@H]6CCOC6)nn45)c3)cc2C(F)(F)F)CC1
DU-145 prostate
  growth: -100% (active)
K-562 leukemia
  growth: -0.568% (active)
MALME-3M melanoma
  growth: -99.1% (active)
MDA-MB-231 breast
  growth: -94.7% (active)
SF-268 CNS
  growth: -80.7% (active)
SF-295 CNS
  growth: -98.6% (active)
SF-539 CNS
  growth: -100% (active)
UACC-257 melanoma
  growth: -85.9% (active)
M14 melanoma
  growth: -83.3% (active)

## COC(=O)c1c(C(=O)OC)c2n(c1C)[C@@H]([C@@H](C)[C@H]1CC[C@H]3[C@@H]4CCC5=CC(=O)CC[C@]5(C)[C@H]4CC[C@]13C)SC2
DU-145 prostate
  growth: 57.8%
K-562 leukemia
  growth: 15.7%
MALME-3M melanoma
  growth: 62.5%
MDA-MB-231 breast
  growth: 56.7%
SF-268 CNS
  growth: 56.4%
SF-295 CNS
  growth: 24.7%
SF-539 CNS
  growth: 59%
UACC-257 melanoma
  growth: 19.5%
M14 melanoma
  growth: 25.2%

## Cc1ccc(/C=C/C(=O)c2ccc(NC(=O)CSc3nnc(-c4c[nH]c5ccccc45)n3-c3ccccc3)cc2)cc1
DU-145 prostate
  growth: 93%
K-562 leukemia
  growth: 64.1%
MALME-3M melanoma
  growth: 93.9%
MDA-MB-231 breast
  growth: 83.7%
SF-268 CNS
  growth: 82.2%
SF-295 CNS
  growth: 92.4%
SF-539 CNS
  growth: 7.12% (active)
UACC-257 melanoma
  growth: 111%
M14 melanoma
  growth: 82.1%

## CCCCSc1nc(Nc2ccc(/C(C)=N/NC(N)=S)cc2)c(C#N)c(-c2ccc(F)cc2)n1
DU-145 prostate
  growth: 41.5%
K-562 leukemia
  growth: 71.9%
MALME-3M melanoma
  growth: 33.9%
MDA-MB-231 breast
  growth: 3.28% (active)
SF-268 CNS
  growth: 90.1%
SF-295 CNS
  growth: 28.5%
SF-539 CNS
  growth: -13.5% (active)
UACC-257 melanoma
  growth: 78.6%
M14 melanoma
  growth: 79%

## Cc1ccc(CNC(=O)Cc2ccc3c(c2)CN(C2CCC(=O)NC2=O)C3=O)cc1 (stereo not drawn)
DU-145 prostate
  growth: 30.2%
K-562 leukemia
  growth: 14.5%
MALME-3M melanoma
  growth: -64.1% (active)
MDA-MB-231 breast
  growth: -36.7% (active)
SF-268 CNS
  growth: 9.5% (active)
SF-295 CNS
  growth: 6.35% (active)
SF-539 CNS
  growth: 18.6%
UACC-257 melanoma
  growth: 70.5%
M14 melanoma
  growth: -23.5% (active)

## C/C(=N\NC(N)=S)c1ccc(Nc2nc(SC(C)C)nc(-c3ccccc3)c2C#N)cc1
DU-145 prostate
  growth: 70.5%
K-562 leukemia
  growth: 87.2%
MALME-3M melanoma
  growth: 55.7%
MDA-MB-231 breast
  growth: 40.5%
SF-268 CNS
  growth: 54.8%
SF-295 CNS
  growth: 44.3%
SF-539 CNS
  growth: 30.7%
UACC-257 melanoma
  growth: 85.1%
M14 melanoma
  growth: 77.4%

## Cc1ccc(/C(CSc2nnc(-c3c[nH]c4ccccc34)n2-c2ccccc2)=N/O)cc1
DU-145 prostate
  growth: -60.2% (active)
K-562 leukemia
  growth: 1.59% (active)
MALME-3M melanoma
  growth: 16.7%
MDA-MB-231 breast
  growth: -82.1% (active)
SF-268 CNS
  growth: -60.1% (active)
SF-295 CNS
  growth: -49.9% (active)
SF-539 CNS
  growth: 10.1%
UACC-257 melanoma
  growth: 35.7%
M14 melanoma
  growth: -64.4% (active)
